The results in this text go back to PubChem BioAssay (EPA / NIEHS).

Molecules are shown by their SMILES. Activity calls are given as the source filed them. Rule for the calls: active = hit-call score of the fitted dose curve at least 0.9, where 1 is the maximum; inactive = score below 0.9.

Settings in all cases: mRNA level, 48 h; actives raise or lower the signal
Read-out in test [1]: Peroxisomal acyl-coenzyme A oxidase 1 (ACOX1) gene, ACOX1 (gene 51)
Kind of test: LTEA_HepaRG_ACOX1: Life Technologies and Expression Analysis (LTEA) Assay for Peroxisomal acyl-coenzyme A oxidase 1 (ACOX1) gene using HepaRG (AID 2283467). The method in brief:
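Measured by qRT-PCR against three housekeeping genes: ACOX1 transcript change in human HepaRG cells after 48 h dosing. Concentrations ran up to 100 uM in half-log steps. Curves were fitted bidirectionally relative to 0.5% DMSO.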

Read-out in test [2]: Alkaline Phosphatase, Placental (ALPP) gene, ALPP (gene 250)
Description: LTEA_HepaRG_ALPP: Life Technologies and Expression Analysis (LTEA) Assay for Alkaline Phosphatase, Placental (ALPP) gene using HepaRG (AID 2283468).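 For AC50: differentiated human HepaRG liver cells in serum-free induction medium.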 The gist of the method: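 ALPP transcript level, measured by qRT-PCR and normalized to three housekeeping genes (ACTB, GAPDH, POLR2A), after 48 h dosing of differentiated HepaRG in serum-free induction medium. Top concentration 100 uM with half-log dilutions (8 points, 0.5% DMSO, duplicates); bidirectional fitting relative to DMSO.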

Read-out in test [3]: Bcl-2 (BAD) gene, BAD (gene 572)
Kind of test: LTEA_HepaRG_BAD: Life Technologies and Expression Analysis (LTEA) Assay for Bcl-2 (BAD) gene using HepaRG (AID 2283469). The method in brief: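 BAD transcript change, measured by qRT-PCR against three housekeeping genes and fitted in both directions relative to 0.5% DMSO, after 48 h chemical treatment of human HepaRG liver cells at concentrations up to 100 uM.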

Read-out in test [4]: adenosine kinase (ADK) gene, ADK (gene 132)
Description: LTEA_HepaRG_ADK: Life Technologies and Expression Analysis (LTEA) Assay for adenosine kinase (ADK) gene using HepaRG (AID 2283471). The gist of the method:
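Following 48 h exposure of HepaRG cells in 0.5% DMSO (top concentration 100 uM, duplicate wells), ADK mRNA induction or suppression was measured by qRT-PCR, normalised to ACTB/GAPDH/POLR2A, and fitted bidirectionally relative to vehicle.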

Read-out in test [5]: Alpha-fetoprotein (AFP) gene, AFP (gene 174)
Kind of test: LTEA_HepaRG_AFP: Life Technologies and Expression Analysis (LTEA) Assay for Alpha-fetoprotein (AFP) gene using HepaRG (AID 2283472). The method in brief:
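After a 48 h plating period, cells are moved to serum-free induction medium and dosed in duplicate (100 uM maximum, half-log dilutions, 0.5% DMSO) for another 48 h. Total RNA goes to TaqMan qRT-PCR; AFP signal is housekeeping-normalized.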

Read-out in the next test: BCL2L11 (gene 10018)
Kind of test: LTEA_HepaRG_BCL2L11: Life Technologies and Expression Analysis (LTEA) Assay for Bcl-2 (BCL2L11) gene using HepaRG (AID 2283473). The gist of the method: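 BCL2L11 transcript levels are measured by Fluidigm qRT-PCR, normalized to three housekeeping genes. HepaRG cultures were plated 48 h, then treated 48 h with test chemical (top 100 uM, half-log, 0.5% DMSO vehicle); curves were fitted bidirectionally against DMSO.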

Read-out in test [6]: Apolipoprotein A-V (APOA5) gene, APOA5 (gene 116519)
Kind of test: LTEA_HepaRG_APOA5: Life Technologies and Expression Analysis (LTEA) Assay for Apolipoprotein A-V (APOA5) gene using HepaRG (AID 2283474). The gist of the method: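 APOA5 transcript levels were quantified by qRT-PCR, normalized to three housekeeping genes, after 48 h chemical treatment of HepaRG cells (8 points, 100 uM maximum, half-log steps, 0.5% DMSO). Curves fitted in both directions against vehicle.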

Read-out in test [7]: Apoptosis regulator Bcl-2 (Homo sapiens) (UniProt P10415)
Kind of test: LTEA_HepaRG_BCL2: Life Technologies and Expression Analysis (LTEA) Assay for Bcl-2 gene using HepaRG (AID 2283475).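 Note: BCL2 transcript by TaqMan qRT-PCR normalised to ACTB GAPDH and POLR2A.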 The method in brief: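 Expression change of BCL2 mRNA in HepaRG after 48 h dosing, quantified by TaqMan qRT-PCR against three endogenous controls. Concentration-response used eight points up to 100 uM, vehicle 0.5% DMSO.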

Read-out in test [8]: Bcl-2 (BID) gene, BID (gene 637)
Description: LTEA_HepaRG_BID: Life Technologies and Expression Analysis (LTEA) Assay for Bcl-2 (BID) gene using HepaRG (AID 2283476). The gist of the method:
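Gain or loss of BID expression is fitted relative to 0.5% DMSO vehicle. Human HepaRG liver cells received a 48 h chemical exposure over an eight-point concentration range.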

Read-out in a further test: Caspase-3 (Homo sapiens) (UniProt P42574)
Kind of test: LTEA_HepaRG_CASP3: Life Technologies and Expression Analysis (LTEA) Assay for cysteine-aspartic acid protease (CASP3) using HepaRG (AID 2283477). The method in brief: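 Expression of CASP3 was quantified by TaqMan qRT-PCR against three housekeeping genes (ACTB, GAPDH, POLR2A), bidirectionally versus 0.5% DMSO. HepaRG cultures received compounds in duplicate, top 100 uM with half-log steps, for 48 h in serum-free induction medium.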

Read-out in test [9]: Cytochrome P450 (CYP24A1), CYP24A1 (gene 1591)
Kind of test: LTEA_HepaRG_CYP24A1: Life Technologies and Expression Analysis (LTEA) Assay for Cytochrome P450 (CYP24A1) using HepaRG (AID 2283478). The gist of the method: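 mRNA of CYP24A1 quantified by TaqMan qRT-PCR (ACTB/GAPDH/POLR2A normalization) after 48 h chemical exposure of HepaRG cells, top concentration 100 uM, half-log steps, 0.5% DMSO vehicle, duplicates. Curves fitted bidirectionally against DMSO baseline.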

Read-out in test [10]: cysteine-aspartic acid protease (CASP8), CASP8 (gene 841)
Description: LTEA_HepaRG_CASP8: Life Technologies and Expression Analysis (LTEA) Assay for cysteine-aspartic acid protease (CASP8) using HepaRG (AID 2283480). The gist of the method: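 HepaRG, 48 h exposure, duplicate wells; 8 conc, half-log from 100 uM, 0.5% DMSO. Serum-free induction medium. CASP8 mRNA by TaqMan qRT-PCR, norm. ACTB/GAPDH/POLR2A; gain/loss fitted vs DMSO.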

Read-out in test [11]: Cytochrome P450 (CYP2B6), CYP2B6 (gene 1555)
Kind of test: LTEA_HepaRG_CYP2B6: Life Technologies and Expression Analysis (LTEA) Assay for Cytochrome P450 (CYP2B6) using HepaRG (AID 2283481). The gist of the method: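 CYP2B6 transcript level quantified by qRT-PCR against three housekeeping genes, fitted bidirectionally relative to DMSO. HepaRG cultures received chemicals for 48 h, 8-point half-log series from 100 uM in 0.5% DMSO, duplicate wells, serum-free induction medium.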

Read-out in test [12]: Cytochrome P450 2C19 (Homo sapiens) (UniProt P33261)
Description: LTEA_HepaRG_CYP2C19: Life Technologies and Expression Analysis (LTEA) Assay for CYP2C19 using HepaRG (AID 2283482). The gist of the method:
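CYP2C19 transcript levels by qRT-PCR, normalized to three housekeeping genes, in HepaRG cells after 48 h chemical exposure. Eight-point half-log series topping at 100 uM, 0.5% DMSO vehicle. Increases and decreases both fitted against DMSO.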

Read-out in a further test: CYP2C8 (gene 1558)
Kind of test: LTEA_HepaRG_CYP2C8: Life Technologies and Expression Analysis (LTEA) Assay for CYP2C8 using HepaRG (AID 2283483). The method in brief:
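CYP2C8 mRNA induction or loss, by qRT-PCR normalized to ACTB/GAPDH/POLR2A, is read in HepaRG cells after 48 h treatment. Concentrations run from 100 uM down in half-log dilutions, with 0.5% DMSO as vehicle and baseline.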

Read-out in a further test: CYP2C9 (gene 1559)
Description: LTEA_HepaRG_CYP2C9: Life Technologies and Expression Analysis (LTEA) Assay for CYP2C9 using HepaRG (AID 2283484). The method in brief:
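Cells plated 48 h, switched to serum-free induction medium, then treated in duplicate for 48 h at eight concentrations (max 100 uM, 0.5% DMSO). RNA then analysed by qRT-PCR for CYP2C9; curves fitted in both directions relative to DMSO.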

Read-out in another test: CYP2E1 (gene 1571)
Kind of test: LTEA_HepaRG_CYP2E1: Life Technologies and Expression Analysis (LTEA) Assay for CYP2E1 using HepaRG (AID 2283485). The method in brief: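 Differentiated HepaRG cells were treated in duplicate for 48 h with chemicals in 0.5% DMSO, from 100 uM downward in half-log dilutions. RNA was then analysed by qRT-PCR for CYP2E1 induction or loss.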

Read-out in a further test: CYP4A11 (gene 1579)
Kind of test: LTEA_HepaRG_CYP4A11: Life Technologies and Expression Analysis (LTEA) Assay for CYP4A11 using HepaRG (AID 2283486). The method in brief: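 Readout is CYP4A11 transcript level by qRT-PCR, normalized to three housekeeping genes and fitted bidirectionally against 0.5% DMSO. Human HepaRG cells were treated 48 h, in duplicate, with an 8-point half-log series topping at 100 uM.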

Read-out in test [13]: Cytochrome P450 (CYP1A2), CYP1A2 (gene 1544)
Kind of test: LTEA_HepaRG_CYP1A2: Life Technologies and Expression Analysis (LTEA) Assay for Cytochrome P450 (CYP1A2) using HepaRG (AID 2283479). The gist of the method: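 CYP1A2 transcript measured by TaqMan qRT-PCR against three housekeeping genes after 48-hour chemical exposure of HepaRG cells. Eight-point half-log series topping at 100 uM in 0.5% DMSO, duplicates; gain or loss fitted relative to vehicle.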

Caspase-3 (Homo sapiens), sequence (P42574 whole entry, looked up): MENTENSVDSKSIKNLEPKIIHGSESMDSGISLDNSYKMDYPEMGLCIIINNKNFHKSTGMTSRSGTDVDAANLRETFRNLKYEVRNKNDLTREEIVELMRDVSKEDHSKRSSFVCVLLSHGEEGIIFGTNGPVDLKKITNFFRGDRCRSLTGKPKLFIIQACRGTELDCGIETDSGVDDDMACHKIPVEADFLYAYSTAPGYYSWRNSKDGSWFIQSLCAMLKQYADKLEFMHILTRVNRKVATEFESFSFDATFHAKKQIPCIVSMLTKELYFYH
Apoptosis regulator Bcl-2 (Homo sapiens), sequence (P10415 whole entry, looked up): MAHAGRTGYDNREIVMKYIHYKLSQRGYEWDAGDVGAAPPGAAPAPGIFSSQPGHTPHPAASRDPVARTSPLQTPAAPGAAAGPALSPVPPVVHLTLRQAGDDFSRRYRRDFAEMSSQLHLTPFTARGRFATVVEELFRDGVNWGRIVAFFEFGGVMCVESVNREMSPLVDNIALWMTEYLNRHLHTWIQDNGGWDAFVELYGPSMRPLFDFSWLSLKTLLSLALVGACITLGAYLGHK
Cytochrome P450 2C19 (Homo sapiens), sequence (P33261 whole entry, looked up): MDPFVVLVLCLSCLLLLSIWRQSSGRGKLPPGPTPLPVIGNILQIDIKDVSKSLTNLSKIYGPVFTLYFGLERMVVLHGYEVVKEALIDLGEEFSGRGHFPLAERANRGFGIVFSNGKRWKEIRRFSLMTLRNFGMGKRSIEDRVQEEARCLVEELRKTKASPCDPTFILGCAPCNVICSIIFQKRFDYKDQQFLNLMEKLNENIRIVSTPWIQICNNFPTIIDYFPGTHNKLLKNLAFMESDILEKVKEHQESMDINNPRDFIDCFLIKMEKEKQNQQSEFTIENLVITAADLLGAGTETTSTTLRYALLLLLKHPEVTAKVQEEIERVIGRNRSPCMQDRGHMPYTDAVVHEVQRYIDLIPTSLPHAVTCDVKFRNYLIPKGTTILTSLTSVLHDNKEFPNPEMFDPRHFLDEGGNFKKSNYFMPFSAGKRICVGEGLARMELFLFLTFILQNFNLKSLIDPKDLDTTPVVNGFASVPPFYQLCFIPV

A word on the AC50: it is the midpoint of the concentration-response curve, whichever way the signal moves. Regarding `CCCCc1nc2cccnc2n1Cc1ccc(-c2ccccc2-c2nnn[nH]2)cc1`, the call (in test [1]; in [3]; in test [4]; with BCL2L11 (gene 10018); in [6]; in test [7]) was inactive. Also, the molecule was called inactive (in test [8]; with Caspase-3 (Homo sapiens); in test [9]; in [10]; in [12]; in the test with CYP2C8 (gene 1558)). For the same molecule, the outcome with CYP2C9 (gene 1559) and with CYP4A11 (gene 1579) was inactive. The AC50 in [2] was 15.5 µM (active); in [5], 33.2 µM (active); in test [11], 10.4 µM (active); with CYP2E1 (gene 1571) it was 28.6 µM (active).
In the case of `Cc1occc(=O)c1O`, the call (in [1]; in test [2]; in [3]; in [4]; in test [5]; with BCL2L11 (gene 10018)) was inactive. Moreover, the call (in [6]; in [7]; in test [8]; in the test with Caspase-3 (Homo sapiens); in test [9]; in test [13]) was inactive. The call (in [10]; in test [12]; with CYP2C8 (gene 1558); with CYP2C9 (gene 1559); with CYP2E1 (gene 1571); with CYP4A11 (gene 1579)) was inactive.
Regarding `O=[Si]=O`, the molecule was called inactive (in [1]; in [2]; in test [3]; in test [4]; in test [5]; with BCL2L11 (gene 10018)). Also, the call (in test [6]; in [7]; in test [8]; with Caspase-3 (Homo sapiens); in test [9]; in test [10]) was inactive. Besides, the result (in test [12]; with CYP2C8 (gene 1558); in the test with CYP2C9 (gene 1559); in the test with CYP2E1 (gene 1571); in the test with CYP4A11 (gene 1579)) was inactive.
Regarding `Cc1cn([C@H]2C=C[C@@H](CO)O2)c(=O)[nH]c1=O`, the outcome in test [1], in [2], in test [3], in [4], in test [5] and in test [6] was inactive. Further, the result (in test [7]; in [8]; with Caspase-3 (Homo sapiens); in test [9]; in [10]; in test [12]) was inactive. Also, the call with CYP2C8 (gene 1558), with CYP2C9 (gene 1559), with CYP2E1 (gene 1571) and with CYP4A11 (gene 1579) was inactive. Further, the AC50 in test [11] is 10.3 µM (active).
As for `Oc1ccc(O)cc1`, the molecule was classed as inactive (in [1]; in test [2]; in test [3]; in test [4]; in test [5]; with BCL2L11 (gene 10018)). For the same molecule, the molecule was called inactive (in [6]; in test [7]; in test [8]; in the test with Caspase-3 (Homo sapiens); in [9]; in test [10]). Moreover, the call (in [11]; in [12]; in the test with CYP2C8 (gene 1558); with CYP2C9 (gene 1559); with CYP2E1 (gene 1571); with CYP4A11 (gene 1579)) was inactive.
